TDP1 cell noCPT – qHTS for Inhibitors of human tyrosyl-DNA phosphodiesterase 1 (TDP1): qHTS in cells in absence of CPT | DT40 Tdp1-/- hTDP1 cells, no CPT, ATP luminescence, 48 h | Potency, µM (series often up to 46.2 µM), without a hit: at the top dose activity change, negative = growth inhibition, actives largely listed as inhibitors | 420,000 compounds, 15% hits | AID 686978, 2013; note: potency is the fitted concentration of half-maximal effect; nearly all actives have a fitted effect of over 55% in size
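Camptothecin absent (DMSO only). Human TDP1-complemented DT40 knockout cells, 400 cells/well, 37 °C for minimum 48 hr; ATP measured via CellTiter-Glo, 30 min dark incubation, luminescence.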
DT40 TDP1 CPT – DT40-hTDP1 cell growth loss with CPT; chicken DT40 Tdp1-/-;hTDP1 cells + 20 nM CPT, ATP luminescence, 48 h; Potency, µM (top dose mostly 46.2 µM), for the others: at the top dose activity change, negative = growth inhibition, most hits filed as inhibitors; 420,000 compounds, 12% hits; note: potency is the fitted concentration of half-maximal effect; nearly all actives have a fitted effect of over 55% in size
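Chicken DT40 Tdp1-/- cells complemented with human TDP1, 400 cells/well, exposed to compounds plus 20 nM camptothecin for at least 48 h at 37 C; viability read as ATP content by CellTiter-Glo luminescence.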
RORg inh – ROR gamma (mouse) transcription inhibition; Potency, µM (top dose mostly 53.6 µM), without a hit: top-dose activity change, negative = inhibition, hits mostly inhibitors; Drosophila S2 Gal4-RORgamma UAS-luciferase reporter, 20 h; 310,000 compounds, 5.4% hits; P51450; AID 2551; note: potency is the fitted concentration of half-maximal effect; nearly all actives have a fitted effect of over 60% in size
Target sequence (P51450 whole entry, looked up, the tested form may be a part): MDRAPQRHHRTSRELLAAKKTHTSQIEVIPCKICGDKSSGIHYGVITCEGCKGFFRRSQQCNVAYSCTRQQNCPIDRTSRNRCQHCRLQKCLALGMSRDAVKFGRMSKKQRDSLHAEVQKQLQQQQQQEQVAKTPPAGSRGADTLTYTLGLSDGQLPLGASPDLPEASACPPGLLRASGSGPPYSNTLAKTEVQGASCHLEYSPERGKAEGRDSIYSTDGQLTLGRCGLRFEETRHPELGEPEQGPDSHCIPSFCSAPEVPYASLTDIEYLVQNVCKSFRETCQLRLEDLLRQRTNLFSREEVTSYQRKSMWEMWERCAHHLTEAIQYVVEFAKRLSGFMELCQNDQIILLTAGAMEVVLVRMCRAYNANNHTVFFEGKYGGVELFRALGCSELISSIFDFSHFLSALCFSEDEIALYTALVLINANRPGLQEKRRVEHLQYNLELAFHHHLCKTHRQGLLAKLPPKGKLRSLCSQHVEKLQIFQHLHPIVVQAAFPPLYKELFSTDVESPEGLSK
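A Gal4/UAS one-hybrid system in insect cells: metallothionein-promoter Gal4–ROR gamma fusion plus Photinus luciferase reporter. Copper sulfate 700 uM final, 20 hr ambient incubation, luminescent detection after 10 min with reagent.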
LDHA inh – LDHA (human) enzyme inhibition | P00338 | purified LDHA, NADH/diaphorase-resazurin fluorescence; stronger effect = lower value | activity change, % (values are at about 110 or 230 µM) | 480,000 compounds, 0.15% hits; in the data active = activity change below about -30%; inconclusive = mostly about -25% to -30%;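 note: plate controls were DMSO wells for no effect and wells without enzyme for full effect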
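LDH5 2 nM; NADH 0.06 mM, pyruvate 0.2 mM; 200 mM Tris pH 7.4, EDTA, Tween-20; 5 min RT. Detection: diaphorase 0.133 mg/mL + resazurin 37 µM, fluorescence ex540/em590 at 0 and 20 min; normalized to enzyme-free and DMSO wells.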
VP16 counter – inhibits Gal4-VP16 luciferase reporter, ROR gamma counter-screen; Drosophila S2 Gal4-VP16 UAS-luciferase, luminescence, 20 h; Potency, µM (highest dose often 53.6 µM), without a hit: top-dose activity, negative = inhibition, most hits filed as inhibitors; 310,000 compounds, 3.5% hits; AID 2546;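 note: Gal4-VP16 expression switched on by copper sulfate through the metallothionein promoter; potency is the fitted concentration of half-maximal effect; nearly all actives have a fitted effect of over 50% in size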
IL1B secr inh – blocks inflammasome-driven IL-1 beta release; 360,000 compounds, 4.7% hits; activity change, % at 57.5 µM; AID 743279; THP-1 LPS/ATP IL-1B secretion, AlphaLISA, 16 h; stronger effect = lower value; in the data active = activity change below about -50%; inconclusive = mostly about -30% to -49%
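THP-1 cells pretreated 1 hr with compounds (up to 57.5 uM final), then stimulated with LPS (250 ng/mL final) plus ATP (1.25 mM final); secreted IL-1B measured by AlphaLISA after 16 hr, decreased signal indicating inhibition.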
Numbers without * were called inactive; u = inconclusive; x = no result given. The list is not random: actives were taken first. Their share in the collection is about 18%. Unless noted, calls come from the whole dose curve; as a rule, active = well fitted curve in the direction sought with a large enough effect; inconclusive = small, poorly fitted or top-dose-only effect, or another doubt; inactive = no such curve, though single readings can be large; an effect the other way counts as inactive or inconclusive. Unless noted, % is set by controls: 0 for no effect and ±100 for the full control effect.

SMILES | TDP1 cell noCPT | DT40 TDP1 CPT | RORg inh | LDHA inh | VP16 counter | IL1B secr inh
COc1ccc(Cl)cc1-n1cc(-c2ccccc2)nc1SCC(=O)Nc1ccc(C)cc1 | 18µM* | u | x | -3 | x | x
CC1CCN(CCCNC(=O)CN2C(=O)CSc3ccc(S(=O)(=O)N4CCC(C)CC4)cc32)CC1 | 15µM* | u | -10% | -1 | 2% | u
COc1cc(NC(=O)c2cccc(Cl)c2)ccc1NC(=O)c1cc2ccccc2o1 | x | x | x | -4 | x | x
CC(C)(C)c1cn(-c2ccc(F)cc2)c(=S)[nH]1 | 1% | 6% | 8.9µM* | -2 | 10µM* | 0
CC(C)SCC(=O)Nc1cc(C(C)(C)C)ccc1O | x | x | x | 13 | x | x
Cc1cccc(C(=O)NCCC(=O)NC2CCCC2)c1 | x | x | x | 2 | x | x
CCc1ccc(OCC(=O)Nc2cccc3ccc(C)nc23)cc1 | x | x | x | 4 | x | x
Oc1ccc(-c2cn3cc(C(F)(F)F)ccc3n2)cc1 | u | u | 2.2µM* | -5 | 8.9µM* | -14
OCCn1c(SC2CCCCC2)nc2ccccc21 | u | -21% | -21% | 4 | u | -11
CCOC(=O)c1ccc2c(c1)N(Cc1ccccc1C)C(=O)c1ccccc1S2=O (stereo not drawn) | u | 14µM* | -20% | -2 | 22µM* | -8
CCN(CC)c1nc(-c2cccs2)cs1 | x | x | x | 20 | x | x
O=c1cnc2cnc(Oc3cccc(Cl)c3)nc2n1Cc1ccc(F)cc1 | 23µM* | u | 11% | x | -7% | x
CCc1ccc(NC(=O)CN2CC(CC)Sc3ccccc32)cc1 (stereo not drawn) | x | x | x | 12 | x | x
N#Cc1c2n(c(=O)n(CC(O)COc3ccccc3F)c1=O)CCC2 (stereo not drawn) | x | x | x | 1 | x | x
O=C(Nc1nc(-c2ccccn2)cs1)c1cc(Cl)ccc1[N+](=O)[O-] | 1.5µM* | 0.82µM* | 1.1µM* | -1 | 2.8µM* | 58
Cc1cc(NC(=O)CSc2nc(-c3ccco3)cc(C(F)(F)F)n2)n(-c2ccccc2)n1 | 4.1µM* | 4.1µM* | 28% | -10 | 14% | 45
O=C(Cc1ccc(Cl)cc1)NC1CC(=O)N(c2ccc3c(c2)OCCO3)C1 (stereo not drawn) | -19% | -17% | x | -1 | x | x
CC1(C)C2CCC1(C)C(OCC[N+](C)(C)CC(=O)OC1CCCCC1)C2 (stereo not drawn) | 0.65µM* | 1.2µM* | u | 2 | u | 15
Cc1cccc(-n2c(-c3ccncc3)n[nH]c2=S)c1 | -29% | -10% | u | 0 | -21% | 12
COc1cccc(C(=O)Oc2ccc(F)cc2C(=O)/C=C/c2ccc(F)cc2)c1 | x | x | x | 7 | x | x
C=CCn1c(CNc2ccccc2)nnc1SCC(=O)N/N=C/c1ccc(O)cc1O | u | 18µM* | -33% | 5 | 0% | 86
O=C(c1ccc(F)cc1Cl)N(c1ccccn1)C1CCCCC1 | 15µM* | 18µM* | -4% | -8 | 7% | 4
COc1cc2nc(C3CC3)n(NC(=O)c3ccc(F)cc3)c(=O)c2cc1OC | 0% | -24% | -7% | -1 | -1% | 0
c1ccc(NN=C(c2ccccc2)c2cccs2)cc1 | 21µM* | -7% | x | -1 | x | -14
COc1cccc2c1OC1OC2Oc2c(OC)cccc21 | x | x | x | -2 | x | x
SMILES | TDP1 cell noCPT | DT40 TDP1 CPT | RORg inh | LDHA inh | VP16 counter | IL1B secr inh
CCOc1ccccc1NC(=O)COC(=O)c1nn(C)c(=O)c2ccccc12 | x | x | x | -2 | x | x
CN(Cc1ccc(Cl)c(Cl)c1)Cc1nc2ccccc2o1 | x | x | x | 4 | x | x
CCOc1ccc(NC(=O)CN2CCN(CC(=O)Nc3ccc(Cl)c(C(F)(F)F)c3)CC2)cc1 | 9.2µM* | 12µM* | 3% | 3 | u | -59*
CCOC(=O)/C(=C\c1ccccc1)C(=O)c1cc(C(C)=O)c(Nc2ccccc2)s1 | 9.2µM* | 8.2µM* | 7.1µM* | 6 | u | -101*
COc1ccccc1N1CCN(C(c2ccccc2)c2nnnn2Cc2ccccc2)CC1 (stereo not drawn) | 16µM* | 14µM* | x | -2 | x | x
CCOc1ccccc1NC(=O)C1CCCCN1S(=O)(=O)c1ccccc1 (stereo not drawn) | 21µM* | u | x | 3 | x | -5
O=C(CCCl)N(Cc1nc2ccccc2c(=O)[nH]1)Cc1cccs1 | 5% | -20% | 11µM* | -5 | -7% | u
COc1ccc(/C(C)=N/OCC(=O)N2CC3(C)CC2CC(C)(C)C3)cc1 (stereo not drawn) | u | u | 23% | 3 | -10% | -78*
N#Cc1ccc(Cn2c(CN3CCOCC3)nc3scc(-c4cccs4)c3c2=O)cc1 | x | x | x | 1 | x | x
c1ccc(-c2csc3nc(CN4CCCCC4)nc(Nc4cn[nH]c4)c23)cc1 | x | x | x | 6 | x | x
NC(Cc1ccc(F)cc1)c1csc(Nc2cc(NCc3ccco3)ncn2)n1 (stereo not drawn) | 21µM* | 23µM* | x | -11 | x | -55*
CC(=O)C1=NN(c2ccccc2)C(c2cccs2)N1c1ccc(N(C)C)cc1 (stereo not drawn) | 4µM* | 2.2µM* | -22% | 0 | u | -72*
COc1ccc(/C=C/c2ccc3ccccc3n2)cc1OC | 13µM* | u | x | 4 | x | x
